Screens: PubChem BioAssay, several laboratories
Compounds with a hit are over-represented: about 2.2% of the library has one in this group of screens.
HMGR II inh: inhibitors of E. faecalis class II HMGR, primary screen, biochemical, Enterococcus faecalis; purified E. faecalis HMGR, NADPH absorbance 340 nm kinetic; AID 1066, 2008; HMG-CoA reductase (Enterococcus faecalis, mvaE); inhibition, % at 10 µM; hit rate 0.41% among 190,000;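 active means inhibition above a set limit, the median over all tested compounds plus 3 SD, cut at about 9.5% in these data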;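 further: enzyme runs in reverse so mevalonate oxidation gives rising NADPH absorbance; 0% = complete reaction with DMSO and 100% = background rate lacking mevalonate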
Ins promoter up: insulin promoter activators in MIN6 cells, imaging, high-content screening, mouse beta cells. MIN6 insulin promoter-GFP reporter; hits give high values. hit rate 0.3% among 190,000. z-score at 5 µM;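 active means z-score above 3 at 5 µM with at least 500 cells counted in the well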
NCF1 inh: p47phox/p22phox peptide binding inhibitors, primary screen, biochemical, uHTS, NADPH oxidase regulatory subunit; hit rate 0.53% among 220,000; inhibition, % at 24.7 µM; fluorescence polarization, 2 h; Neutrophil cytosol factor 1 (Homo sapiens), P14598;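 active means inhibition above about 30%, limit read from the data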;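 further: 0% = p47phox with labelled peptide and 100% = labelled peptide alone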
Target sequence (P14598 whole entry, looked up): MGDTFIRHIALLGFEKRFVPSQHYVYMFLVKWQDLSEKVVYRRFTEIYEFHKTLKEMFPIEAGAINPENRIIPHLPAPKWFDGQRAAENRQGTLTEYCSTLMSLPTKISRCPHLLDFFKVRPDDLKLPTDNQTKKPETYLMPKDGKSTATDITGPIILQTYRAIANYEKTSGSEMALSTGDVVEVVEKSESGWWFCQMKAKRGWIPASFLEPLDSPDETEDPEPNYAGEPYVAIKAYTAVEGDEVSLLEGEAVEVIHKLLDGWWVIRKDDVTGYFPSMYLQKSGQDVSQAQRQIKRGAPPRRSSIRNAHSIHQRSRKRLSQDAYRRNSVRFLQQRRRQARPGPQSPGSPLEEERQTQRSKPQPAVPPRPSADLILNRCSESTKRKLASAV
Arbovirus inh: antivirals against arbovirus infection, primary screen, cell-based, full library, 10K replicate subset. inhibition, % at 10 µM. arbovirus infection cell-based antiviral screen. hit rate 0.37% among 200,000; in the data active means inhibition above about 30%
Autophagy HCS: autophagy modulators in MEF cells, primary screen, imaging, high-content, MEF GFP-LC3; MEF GFP-LC3 puncta imaging; test concentration mostly 10 µM; calls only at 10 µM (by protocol); hit rate 0.98% among 190,000;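 active means percentage of spot-positive cells more than 3 SD above its plate mean, without a fluorescence outlier flag or 80% toxicity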;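 further: spot-positive cell cutoff set from DMSO-treated cells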
DTT redox prof: compounds producing H2O2 with reducing agent – biochemical, NIH compound library profiling, artefact control for MLSCN library redox annotation, primary screen | DTT-dependent redox cycling H2O2, phenol red/HRP absorbance; 100% = 100 µM peroxide control, 0% = buffer | AID 878, 2007 | hit rate 0.03% among 200,000 | activation, % at 10 µM;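 active means activation of at least 50% relative to the plate's high and low controls in the primary single-dose screen; inactive means activation below 50%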;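 further: compound incubated with DTT at 0.8 mM final as the reducing agent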
Active calls of the source: *; i = inactive; ? = inconclusive; . = no result given; + = active, no number.

SMILES	HMGR II inh	Ins promoter up	NCF1 inh	Arbovirus inh	Autophagy HCS	DTT redox prof
O=[N+]([O-])c1ccc(Cl)c2c1C1C=CCC1C(c1ccccn1)N2 (centres undefined)	2	-0.54	0	-2	i	1
COc1ccc(N(C(=O)Cc2cccs2)C2C=CS(=O)(=O)C2)cc1 (centres undefined)	-3	3.1*	-3	-2	i	-1
C=CCNC(=O)C1CCN(S(=O)(=O)CC)CC1	-4	1.2	-10	5	i	3
C=CCOc1c(Br)cc(CNc2nccs2)cc1OC	14*	.	-11	-5	i	3
COc1ccccc1NC(=O)c1ccc(NC(=O)CSc2ncn[nH]2)cc1	-3	0.22	-5	24	i	-1
COC(=O)c1ccc(S(=O)(=O)N2Cc3ccccc3C2)cc1	0	-0.3	-1	17	i	0
C/C(=N\OCC(=O)Nn1c(=O)[nH]c2ccccc2c1=O)c1cccs1	9	-0.01	174*	4	i	6
CCC1(CC)N=C(c2ccccc2)C(=S)N1	-3	-0.04	-11	1	i	0
Cc1cc(NC(=O)CCCn2nc([N+](=O)[O-])cc2C)no1	-1	-0.11	-8	4	i	-1
COc1ccc(/C=N/N=C2/NC(=O)C(CC(=O)O)S2)cc1OS(=O)(=O)c1ccccc1 (centres undefined)	0	-0.51	4	-1	i	0
COc1ccc(CNC(=O)C2CCCN2S(=O)(=O)c2ccc(Cl)cc2)cc1 (centres undefined)	18*	0.19	-9	-6	i	0
S=C(NCCc1ccccc1)N1CCN(Cc2ccccc2)CC1	-15	-0.14	7	12	i	0
O=C(c1nn2cccnc2c1Cl)N1CCN(c2ccccc2)CC1	-4	0.21	-6	1	+	0
Cc1cc(C(=O)N[C@H](c2ccccc2)[C@@]2(C)C[C@@H]2[C@@H](C)C(=O)Nc2ccc3ccccc3c2)no1	25*	-0.43	-22	-9	i	1
O=C(O)C1CC=CCC1C(=O)NCc1cn2ccccc2n1 (centres undefined)	-4	-0.67	-4	5	i	-2
COc1ccc(N2CCN(C(=S)NCCc3ccccc3)CC2)cc1	.	.	.	.	i	-4
COc1cc(/C=C2\SC(=O)N(CCN)C2=O)ccc1OS(=O)(=O)c1cc(C)ccc1C	-3	-0.44	72*	-18	i	-2
COC(=O)c1sccc1NC(=S)N(C)C1CCCCC1	-3	-1.6	-6	-3	i	-1
Cc1cc(C)c2c(c1)/C(=c1/sc3n(c1=O)CN(c1ccccc1)CN=3)C(=O)N2	.	.	-5	.	.	.
CCOC(=O)CN1C(=O)C(O)(C2CCc3ccccc3C2=O)c2ccccc21 (centres undefined)	-5	-0.39	-16	2	i	1
Cc1ccc(C2(C(F)(F)F)N=C3Sc4cc(C)ccc4N3C(=O)N2)cc1 (centres undefined)	-2	3.5*	-7	-11	i	3
O=C1N/C(=C/c2ccc(N3CCOCC3)o2)C(=O)N1c1ccccc1	-4	0.51	-37	-1	i	0
COc1ccccc1C1CCCN1Cc1nc(-c2ccc(C)s2)oc1C (centres undefined)	12*	-0.63	-55	14	i	0
CC/C(=N/Nc1ccccc1Cl)c1cnnc(-c2ccccc2)n1	-2	-0.46	-9	-7	i	2
CN1CCN(C(=O)CN(C)S(=O)(=O)c2ccc3ccccc3c2)CC1	5	-1.8	1	20	+	0
SMILES	HMGR II inh	Ins promoter up	NCF1 inh	Arbovirus inh	Autophagy HCS	DTT redox prof
O=C1c2c(O)cc(O)cc2O[C@@]12c1c(cc(O)c3c1O[C@H](c1ccc(O)cc1)[C@@H](O)C3)O[C@@H]2c1ccc(O)cc1	9.6*	0.98	-52	1	i	0
C=CCNC(=O)C1CCN(S(=O)(=O)c2ccc(Br)cc2)CC1	3	3.1*	-4	-5	i	0
O=C(N/N=C/c1c(O)n(-c2ccccc2Cl)c(=O)c2ccccc12)c1cccnc1	-3	0.31	-5	36*	i	-1
CC(=O)Nc1cccc(Oc2ncnc3scc(-c4ccccc4)c23)c1	-5	-0.02	-4	45*	i	0
CCOC(=O)C1=C(COc2ccc(C)cc2)NC(=O)NC1c1cc(C)ccc1C (centres undefined)	-4	0.21	+	-4	i	1
CCN1CCN(C(=S)c2ccc([N+](=O)[O-])cc2)CC1	-1	-0.19	-9	4	i	0
O=C(OCCN1C(=O)c2cccc3c(N4CCOCC4)ccc(c23)C1=O)c1ccccc1Cl	0	0.31	-89	1	+	0
Cc1cc2nc3ccc(=[N+](C)C)cc-3sc2cc1N	.	-1.2	+	.	.	.
Cc1ccc(C2(C(F)(F)F)NC(=O)N3CCN=C3S2)cc1 (centres undefined)	-5	0.82	2	-3	i	3
Cc1nnc(SC(C)C#N)n1-c1ccccc1 (centres undefined)	12*	0.25	-6	10	i	-2
O=C(Nc1cccc([N+](=O)[O-])c1)C1C2CC/C=C\CCC21 (centres undefined)	.	-0.36	138*	.	.	.
Cn1c(Cc2ccc3c(c2)OCO3)nnc1SCC(=O)NC1CCCC1	-3	-0.61	-3	10	i	-1
CCOC(=O)c1nc2cc3n(c(C)c-2c1C)C(C)C(C)=C3C (centres undefined)	-2	0.09	56*	-14	i	-5
O=C(O)c1ccc(-c2nc(-c3ccc(Cl)cc3Cl)cs2)cc1	2	-0.22	-12	13	i	0
Cc1cccn2cc(-c3ccc(S(=O)(=O)N4CCCCC4)cc3)nc12	10*	-0.82	-14	4	+	0
CC(C)c1onc(C(=O)NC2CCCCC2)c1[N+](=O)[O-]	-7	-0.21	-3	15	i	0
CCOC(=O)c1nnn(-c2nonc2N)c1-c1ccc(OCC)cc1	-8	3.8*	-4	5	i	-4
O=C(NCC1CCCO1)C(c1cccs1)N(Cc1cccs1)C(=O)Cn1nnc(-c2cccs2)n1 (centres undefined)	16*	-0.61	-17	-11	i	0
COc1ccc(COc2cc(-c3cccc(OC)c3)nc3ccc(NC(=O)c4ccc(OC)cc4)cc23)cc1	-1	-1.6	-22	-22	i	3
O=C(NCCCN1CCCCCC1)c1ccc(CS(=O)(=O)Cc2ccccc2F)o1	1	.	89*	-7	i	2
c1ccc(-c2csc3ncnc(NCCCN4CCOCC4)c23)cc1	1	?	-24	43*	i	1
Clc1cccc(CSc2ccc(-c3cccnc3)nn2)c1	0	0.05	-6	-29	i	0
CCN(CC)c1ccc2cc(-c3nc4ccccc4[nH]3)c(=O)oc2c1	-4	.	-80	-3	+	-2
COc1ccccc1NC(=O)COc1ccccc1C(=O)Nc1ccccc1	-1	-0.13	-15	8	i	0
